Source: PubChem BioAssay (NCATS)
Records with an inconclusive call do not appear. Active and inactive are the calls of the source. Calls come from the whole dose curve; as a rule, active = well fitted inhibition curve with a large enough effect; inconclusive = small, poorly fitted or top-dose-only effect; inactive = no such curve, though single readings can be large or run the other way.

The molecules below were run against Tumor susceptibility gene 101 protein (Homo sapiens) (UniProt Q99816) (assay: qHTS Assay for Iinhibitors of HIV-1 Budding by Blocking the Interaction of PTAP/TSG101: Hit Validation (AID 651600; note: nearly all actives have a fitted effect of over 70% in size)). Settings: PTAP peptide/TSG101 UEV interaction, biochemical assay; series mostly up to 57.5 µM; activity change, negative = inhibition: at the top concentration.
Outline: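 Fluorescence polarization binding assay: Tsg101 binding domain (10 uM) mixed with compounds and FITC-labeled PTAP peptide (50 nM) in HEPES pH 7.5, 0.15 M NaCl, 0.01% Tween 20, EDTA, TCEP; 20 min at r.t.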
% is set by controls: 0 for no effect and ±100 for the full control effect; potency is the fitted concentration of half-maximal effect.

Sequence of Tumor susceptibility gene 101 protein (Homo sapiens) (Q99816 whole entry, looked up, the tested form may be a part): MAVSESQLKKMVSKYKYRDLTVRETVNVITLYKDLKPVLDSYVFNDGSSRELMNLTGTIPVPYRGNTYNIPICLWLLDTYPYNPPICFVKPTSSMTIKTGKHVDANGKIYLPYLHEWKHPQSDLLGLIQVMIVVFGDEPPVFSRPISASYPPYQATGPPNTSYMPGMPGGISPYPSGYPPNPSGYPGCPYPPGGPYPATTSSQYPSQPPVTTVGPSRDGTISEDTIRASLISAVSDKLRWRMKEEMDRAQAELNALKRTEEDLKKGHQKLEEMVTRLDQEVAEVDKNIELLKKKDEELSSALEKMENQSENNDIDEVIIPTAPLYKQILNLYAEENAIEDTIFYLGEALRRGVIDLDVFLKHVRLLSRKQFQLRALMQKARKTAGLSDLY

Potency, active:
Nc1cccc(N2C(=O)c3cccc4c(N)ccc(c34)C2=O)c1 4.11 µM
CC1=CC(=C(C#N)c2nc3ccccc3s2)C=C(C)N1c1ccc(F)cc1 18.3 µM
O=c1cc2oc3cc(O)c(O)cc3c(-c3ccccc3O)c-2cc1O 13 µM
Cc1ccccc1N1C(=O)c2cccc3c(N(C)CCO)ccc(c23)C1=O 13 µM
Nc1nnnn1/N=C/c1cc(Cl)cc(Cl)c1O 18.3 µM
CCCN(CCC)S(=O)(=O)c1ccc(C(=O)OCCN2C(=O)c3cccc4c(N5CCOCC5)ccc(c34)C2=O)cc1 18.3 µM
COc1cc2c(cc1OC)-c1cc3ccc4c(c3c[n+]1CC2)OCO4 13 µM
CCCN1C(=O)/C(=C/C=C2\N(CC)c3ccccc3C2(C)C)SC1=S 29.1 µM

Activity change, negative = inhibition, inactive:
CC(C)(C)C(=O)c1sc2nc(-c3cccs3)cc(C(F)(F)F)c2c1N 11.5%
CCCCC(=O)NC1=NC(=O)C(C)(C)S1 0.827%
Clc1ccc(C2=CC(c3ccco3)n3ncnc3N2)cc1 (stereo not given) -16.1%
COc1ccc(-c2onc3ccc(Br)cc23)cc1 -8.81%
c1ccc2c(c1)CCCN2Cc1nnnn1CC1CCCO1 (stereo not given) -24.7%
Cn1c(=O)c2[nH]c(COc3ccccc3)nc2n(C)c1=O -4.67%
CC(=O)c1ccc(N2C(=O)C3C(C2=O)C(C(=O)c2ccc(Cl)cc2)N2CCCC32)cc1 (stereo not given) -21.7%
O=[N+]([O-])c1cc(Cl)c2cccnc2c1O -1.11%
COc1ccc(/C=c2\s/c(=C/C(=O)c3ccc(C)cc3)[nH]c2=O)c(OC)c1 1.51%
CCOC(=O)C1Nc2ccccc2C2C(O)C(O)CC12 (stereo not given) -18.1%
Cc1ccc(/C=C/C(=O)Nc2ccc(S(=O)(=O)Nc3onc(C)c3C)cc2)cc1 4.41%
O=S(=O)(Nc1nc2n(n1)C(c1ccccc1)C=C(c1ccc(Cl)cc1)N2)c1ccccc1 (stereo not given) -16.2%
COC(=O)CNc1c(-c2ccccc2)nc2ccc(Br)cn12 -14.8%
CCOC(=O)c1c(C)oc2c1c(CN1CCN(C(=O)OCC)CC1)c(O)c1ccccc12 -5.85%
O=C(O)c1ccc(-n2c(-c3ccc(Br)cc3)n[nH]c2=S)cc1 -23.7%
ClCc1nc2ccccc2n1Cc1ccccc1 -12.9%
Cc1ccc(CSc2nnc3c(n2)OC2(Nc4ccccc4-3)C(=O)Nc3ccc(F)cc32)cc1 (stereo not given) -4.93%
O=C1c2ccccc2S(=O)(=O)c2cc(N3CCN(C(=O)c4ccccc4)CC3)ccc21 -20.7%
COc1ccc(CNS(=O)(=O)c2cc3c(cc2Cl)N(C(C)=O)CCO3)cc1 -1.31%
CC(C)(C)OC(=O)NC(Cc1ccccc1)C(=O)N1CCC(C(=O)NCC(=O)Nc2ccc(F)cc2)CC1 (stereo not given) 0.595%
O=C(NCc1ccco1)c1cccc2c1C(=O)c1ccc(N3CCC(Cc4ccccc4)CC3)cc1S2(=O)=O -18.3%
CCOC(=O)C1CCCN(c2nc3ccccc3nc2C(C#N)C(=O)NCc2ccccc2)C1 (stereo not given) -23.5%
N#CC(C(=O)NC1CC1)c1nc2ccccc2nc1N1CCCC1 (stereo not given) 12.8%
Cc1ccc(CNC(=O)C2CCCN(S(=O)(=O)c3c(C)[nH]c(=O)[nH]c3=O)C2)cc1 (stereo not given) -6.89%
S=C(NCc1ccccc1)Nc1cccc(Cl)c1 -1.4%
COC(=O)C[C@H]1c2cc(F)ccc2S(=O)(=O)N1c1ccccc1 2.09%
CCCCCCCCOc1ccc(C2OC34CCCCC3C(C#N)(C#N)C2(C#N)C(=N)O4)cc1 (stereo not given) -14.4%
Cc1ccc2nc(-c3ccco3)c(Nc3ccccc3)n2c1 6.19%
OC(CN1CCN(c2ccccn2)CC1)Cn1c2ccccc2c2ccccc21 (stereo not given) -4.52%
Cc1cccc2cc(/C=C3\N=C(c4ccccc4)OC3=O)c(N3CCOCC3)nc12 -1.31%
Cn1cc(/C=C2\SC(=S)N(NC(=O)c3ccccc3)C2=O)c2ccccc21 11.4%
COc1ccc(-c2cc(C(F)(F)F)c3c(N)c(C(=O)NCCSC)sc3n2)cc1 -1.51%
